In the library only some 9.9% were active in any assay of this set; here they are far more common.
IL-1B inflam inh = inhibitors of inflammasome signaling (IL-1 beta secretion); activity change, % at 57.5 µM; 360,000 tested, 4.7% active; THP-1 LPS/ATP IL-1B secretion, AlphaLISA, 16 h; hits give low values; in the data active = activity change below about -50%; inconclusive = mostly about -30% to -49%; also: % is scaled to controls: 0 for no effect and ±100 for the full control effect
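Secreted IL-1B measured by AlphaLISA bead assay after 16 h compound exposure of THP-1 cells; compounds (final up to 57.5 uM) added 1 h before LPS (250 ng/mL) and ATP (1.25 mM) stimulation; lower signal means less secretion.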
KB-V1 MDR tox = KB-V1 MDR subline cytotoxicity | Potency, µM (series often up to 46.1 µM), most hits filed as cytotoxic | KB-V1 MDR cells viability, CellTiter-Glo, 72 h | 400,000 tested, 3.4% active; also: potency is read from the fitted curve at half-maximal effect; % is scaled to controls: 0 for no effect and ±100 for the full control effect; nearly all actives have a fitted effect of over 60% in size
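Cytotoxicity via CellTiter-Glo luminescence after 72 h compound exposure at 37 degrees C. Cells: drug-selected KB-V1 line, DMEM phenol-red free plus 10% FBS. Compounds tested at multiple concentrations; normalized data fitted to concentration-effect curves.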
KB-3-1 cytotox = kills parental KB-3-1 adenocarcinoma cells; KB-3-1 viability, CellTiter-Glo ATP luminescence, 72 h; AID 1347075; Potency, µM (highest dose often 46.1 µM), hits mostly cytotoxic; 400,000 tested, 1.4% active; also: potency is read from the fitted curve at half-maximal effect; % is scaled to controls: 0 for no effect and ±100 for the full control effect; nearly all actives have a fitted effect of over 60% in size
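72 h, 37 °C compound treatment of KB-3-1 parental cells; CellTiter-Glo added, 10 min, luminescence read. Data corrected against DMSO-only plates and normalized before curve fitting.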
MCF10A rereplic = inducers of DNA re-replication in MCF 10A breast cells; MCF 10A DNA re-replication, Hoechst nuclear intensity, 48 h; Potency, µM (doses to about 46.1 µM), inactives show at the top dose activity, positive = re-replication, hits mostly activators; 350,000 tested, 2.9% active; also: potency is read from the fitted curve at half-maximal effect; % of control where 0% means no effect; nearly all actives have a fitted effect of over 50% in size
SW480 rerep = inducers of DNA re-replication in SW480 colon cancer cells | SW480 DNA re-replication, Hoechst DNA content imaging, 48 h | 340,000 tested, 1.8% active | Potency, µM (series often up to 46.1 µM), for the others: top-dose re-replication activation, actives largely listed as activators | AID 624297; also: potency is read from the fitted curve at half-maximal effect; % of control where 0% means no effect; nearly all actives have a fitted effect of over 55% in size
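Cells (250 per well) received 23 nL compound or DMSO by pin tool and were kept 48 hr at 37 C, 5% CO2. Nuclei were then stained with Hoechst for 40 min and scanned for DNA content.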
Numbers without * were called inactive; i = inactive; ? = inconclusive; . = no result shown; ! = a repeat was not active. Unless noted, calls follow the shape of the dose curve; as a rule, active = well fitted curve in the direction sought with a large enough effect; inconclusive = small, poorly fitted or top-dose-only effect, or another doubt; inactive = no such curve, though single readings can be large; an effect the other way counts as inactive or inconclusive.

SMILES	IL-1B inflam inh	KB-V1 MDR tox	KB-3-1 cytotox	MCF10A rereplic	SW480 rerep
COc1cccc(NC(=O)CN(C)C(=O)c2cc(-c3cccc(Br)c3)nc3ccccc23)c1	-55*	?	?	13µM*	?
COc1cc(/C=N/N2C(=O)C3C4c5ccccc5C(c5ccccc54)C3C2=O)ccc1O (stereo not given)	-7	10µM*	i	0%	-2%
Nc1nc(N)c2sc3nc4c(cc3c2n1)CCC4	0	21µM*	i	0%	0%
CC1(C)Cc2nc3oc4c(N(CCO)Cc5ccccc5)ncnc4c3cc2CO1	-19	15µM*	i	19%	-8%
CC(C)Cn1c(SCC(=O)N2CCCc3ccccc32)nc2ccccc2c1=O	-66*	?	i	21µM*	?
CCOC(=O)c1c(C)[nH]c(C(=O)CSc2nccc(C)n2)c1C	-11	i	i	-1%	2%
C=C(C)CN=CC1(C)CCC(C)=CO1 (stereo not given)	-1	i	i	9%	0%
O=c1oc(Cl)c(Cl)c2ccccc12	-70*	i	i	0%	-5%
C(=Nc1ccc2ccccc2n1)c1cccnc1	.	i	i	.	.
O=C1CCC(C(=O)OCC(=O)c2ccccc2)N1 (stereo not given)	17	i	i	-3%	-4%
N#CC1=C(N)SC2(CCCCC2)SC1c1ccccc1 (stereo not given)	6	i	i	2%	4%
N=C1SCC(=O)N1c1ncc(Cc2ccc(F)cc2)s1	-104*	i	i	?	12%
CCC(C)Sc1nc2c(c(=O)[nH]c(=O)n2C)n1CC(O)COc1ccccc1C (stereo not given)	9	18µM*	?	?	-2%
COCCNC(=O)C1(C)CCN(C(=O)c2ccc(C(F)(F)F)nc2C)C1 (stereo not given)	14	i	i	.	.
CSCCC(NS(=O)(=O)c1ccc(Cl)cc1)C(=O)N1CCN(c2ccccc2)CC1 (stereo not given)	-3	15µM*	i	-2%	3%
CCN1CCN(C(=O)NS(=O)(=O)c2ccc(C)cc2)CC1	14	i	i	1%	4%
CCCCOc1ccc(C(=O)CCN2CCCCC2)cc1	-20	i	i	16µM*	10µM*!
N#C/C(=C\c1ccncc1)c1nc2ccccc2[nH]1	-64*	i	i	?	-1%
Cn1cc(/C=C/c2cc[n+](C)cc2)c2cc(F)ccc21	-4	i	i	?	?
CN(C)S(=O)(=O)c1ccc(/C(O)=C2/C(=O)C(=O)N(CCCN3CCOCC3)C2c2ccncc2)cc1 (stereo not given)	-15	i	i	9%	-8%
COc1ccc(Oc2nc(-c3ccccn3)ncc2OC)cc1	-12	i	i	-9%	-7%
CCOC(=O)N1CCN(S(=O)(=O)c2c(C)nc3scc(C)n3c2=O)CC1	29	i	i	5%	-6%
O=C(CSc1nc2ccccc2c(=O)n1CCCN1CCOCC1)NC12CC3CC(CC(C3)C1)C2	-21	9.2µM*	i	?	-23%
Cc1cc(C)cc(N(CCC(=O)O)S(=O)(=O)c2ccc3ccccc3c2)c1	19	i	i	8.2µM*	?
COc1cc(C(=O)NCC2CCCO2)ccc1OCc1ccc(Cl)cc1 (stereo not given)	0	?	i	-3%	-18%
Nc1nc(-c2ccccn2)nc(N)c1Cc1ccccc1F	15	?	i	?	8%
COc1ccc(CC(C)N2CCN(c3cccc(C(F)(F)F)c3)CC2)cc1OC (stereo not given)	-20	18µM*	i	4%	-1%
COc1ccc(C(O)c2cnc(C)n2Cc2ccccc2)cc1 (stereo not given)	24	i	i	.	.
Cc1cc(-c2cccs2)c2c(N)c(C(=O)c3ccc4c(c3)OCO4)sc2n1	-21	6.5µM*	?	15µM*	1.3µM*
NC(=O)CSc1oc(-c2cccs2)nc1S(=O)(=O)c1ccc(Br)cc1	.	i	i	.	.

Screening results as filed in PubChem.
